Only some compounds are listed: those with a hit (about 2.3% of all), similar ones and a draw of the others.
Rin1 Abl inh: human Rin1-Abl interaction inhibition. 0.4% of 360,000 active. AID 588664. TR-FRET Rin1/Abl binding, biochemical. inhibition, % at 7.35 µM; in the data active means inhibition above about 5%, passing the limit was not always enough
TPT1 inhibitor: C. albicans TPT1 enzyme inhibition. recombinant caTPT1, FP RNA substrate dephosphorylation. inhibition, % at 5 µM. 0.81% of 300,000 active;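 active means inhibition above the mean of all tested compounds plus 3 SD, set per screening campaign, cut at about 24% in these data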;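 further: plate controls were DMSO alone for no effect and ferristatin control at 100 nM for full effect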
IDE cell inh: inhibitors of human insulin-degrading enzyme in cells; inhibition, % at 5.59 µM; 0.41% of 320,000 active; AID 434962; P14735; HEK cells, FAbetaB cleavage, fluorescence polarization;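 active means percent inhibition above the average of all tested compounds plus 3 SD, set per screening campaign, cut at about 16% in these data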;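 further: IDE supplied by intact live HEK cells; FP after avidin binding of uncleaved biotin substrate so inhibition keeps polarization high; 0% = DMSO wells and 100% = 60 µM reference IDE inhibitor Ii1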
Calb FLC: C. albicans growth modulation with fluconazole | C. albicans CaCi-2 (fluconazole-resistant clinical isolate) + fluconazole, Alamar Blue growth, 48 h | growth inhibition, % (test concentration not listed) | 0.57% of 300,000 active | AID 1979;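 active means growth inhibition above about 58% in most replicates, limit read from the data, passing the limit was not always enough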;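 further: all wells also contain fluconazole at 8 µg/ml as a sub-toxic cotreatment; 0% = median of DMSO wells and 100% = median of geldanamycin control wells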
Rpn11 inh: inhibitors of human proteasome Rpn11; O00487; human 26S proteasome, Ub4-pepOG fluorescence polarization; 20S core pre-blocked with epoxomicin; inhibition, % at 20 µM; 0.59% of 360,000 active;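 active means inhibition at 20 µM, scaled to each plate's controls, above about 33%, limit read from the data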
Target sequence (O00487 whole entry, looked up): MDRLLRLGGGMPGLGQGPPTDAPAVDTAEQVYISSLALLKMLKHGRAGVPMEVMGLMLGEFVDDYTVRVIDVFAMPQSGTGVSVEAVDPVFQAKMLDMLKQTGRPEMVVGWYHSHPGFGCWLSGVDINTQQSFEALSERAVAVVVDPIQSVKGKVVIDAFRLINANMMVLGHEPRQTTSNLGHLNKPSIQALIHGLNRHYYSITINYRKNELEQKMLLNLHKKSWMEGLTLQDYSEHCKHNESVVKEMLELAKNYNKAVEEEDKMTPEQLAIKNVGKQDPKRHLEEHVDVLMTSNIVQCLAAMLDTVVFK
IDE act: IDE (human) activation, cell-based; P14735; HEK cells, FAbeta-B cleavage, fluorescence polarization; 0% vehicle, 100% cell-free pure enzyme wells; activation, % at 5.96 µM; 0.073% of 340,000 active; AID 493087;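 active means activation above the mean of all tested compounds plus 3 SD, set per screening campaign, cut at about 17% in these data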
Rin1 Abl conf: Rin1-Abl interaction inhibition confirmation | inhibition, % at 7.35 µM | 49% of 1,300 active | TR-FRET Rin1-Abl binding, purified proteins | shares compounds with Rin1 Abl inh
GFP quencher: quenches GFP fluorescence, counter-screen for Rin1-Abl inhibitors; shares compounds with Rin1 Abl inh; inhibitors/quenchers counterscreen; inhibition, % at 6.75 µM; 8.5% of 1,300 active; AID 602125;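 further: ABL1-eGFP fusion protein alone without its partner RIN1-SBP; 0% = protein with vehicle and 100% = wells lacking protein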
* marks the source's active call; other numbers are inactive results; · = no result shown. Unless noted, no stated cut-off is given here; in the data, active means inhibition above about 6.5%; inactive means the rest.

SMILES	Rin1 Abl inh	TPT1 inhibitor	IDE cell inh	Calb FLC	Rpn11 inh	IDE act	Rin1 Abl conf	GFP quencher
CCOC(=O)C1=CCC2C(=O)N(CC)C(=O)C12 (stereo not drawn)	0	·	·	·	4	·	·	·
Cc1cc(C)c(S(=O)(=O)N2CCCC(C(=O)N3CCOCC3)C2)c(C)c1 (stereo not drawn)	11*	-1	2	-3	-4	7	8.9*	-1
CCOC(=O)C1=C(CC)OC(N)=C(C#N)C1c1cccs1 (stereo not drawn)	2	-17	0	4	0	1	·	·
Cn1c(=O)oc2cc(S(=O)(=O)N3CCCC(C(=O)Nc4nccs4)C3)ccc21 (stereo not drawn)	11*	-4	5	-2	-1	-1	1	-1
CCC(=O)NC(c1ccc(C)cc1)c1ccc2cccnc2c1O (stereo not drawn)	11*	0	1	0	12	-3	6.8*	2
CC1(c2nnc(-c3ccncc3)o2)CC(c2ccccc2)=NO1 (stereo not drawn)	19*	3	-2	-2	-4	-4	24*	1
CC(=O)Cn1cnc2c(sc3nc(C)cc(C)c32)c1=O	0	-2	11	21	3	-1	·	·
O=S(=O)(c1ccccc1OC(F)(F)F)N1CCN(c2ccnc3cc(Cl)ccc23)CC1	-1	2	15	-2	-11	-20	·	·
CCC(=O)Nc1ccc(C(=O)COC(=O)c2sc(C)nc2C)cc1	-2	·	·	·	-4	1	·	·
CNC(=O)c1oc(-c2ccc(Cl)cc2)nc1C	13*	1	-2	-2	1	4	-3	0
Cc1cccc2cc(C(c3nnnn3C(C)(C)C)N(Cc3ccco3)CC3CCCO3)c(=O)[nH]c12 (stereo not drawn)	5.8*	0	-4	9	11	7	9.1*	3
COCCCNC(=O)C[C@H]1C[C@H](C(=O)N2CCOCC2)[C@@]2(C)c3[nH]c4cc(CCC(=O)N(C)C)ccc4c3CCN2C1=O	1	·	·	·	-11	3	·	·
O=C(c1ccco1)[C@@H]1[C@@H]2C(=O)N(c3ccccc3)C(=O)[C@@H]2C2c3ccccc3C=CN21 (stereo partly drawn)	2	-25	9	4	-41	1	·	·
CC(C)CNc1ncnc2c1ncn2[C@H]1CN(Cc2ccc(Cl)cc2)C[C@@H](CO)O1	18*	·	·	·	-2	·	10*	-2
COCC(=O)Nc1ccc2c(c1)[C@@H]1C[C@H](CC(=O)NCc3cccc(F)c3)O[C@@H](CO)[C@@H]1O2	50*	·	·	·	-4	·	0	1
Cc1ccc2[nH]c(=O)c(C3C(C#N)=C(N)Oc4c3ccc3cccnc43)cc2c1 (stereo not drawn)	9.8*	3	7	99*	18	-12	2	6
COc1ccc(/C(C#N)=C/c2ccccn2)cc1	-4	-5	6	-6	-7	-2	·	·
Oc1cccc(/C=N/NC(=S)NCCN2CCOCC2)c1O	5.7*	-3	9	1	-2	1	0	-3
COc1ccc(C(C)C)cc1S(=O)(=O)n1cnc(C)c1	8.0*	-2	5	-7	4	5	-3	0
Cc1cc(C(=O)N/N=C2\CCCc3ccccc32)c(C)o1	11*	0	3	18	-9	2	-1	-2
O=C(c1ccc2ccccc2n1)N1CCN(S(=O)(=O)c2ccccc2)CC1	-1	·	-1	·	-6	3	·	·
Cc1cc(N/N=C/c2ccc(O)cc2O)nc(-n2nc(C)cc2C)n1	12*	7	4	12	-8	1	10*	-1
CCC(C)(C)n1nnnc1C(c1ccc2ncccc2c1)N1CCN(c2ccc(O)cc2)CC1 (stereo not drawn)	-2	0	1	-4	-8	2	·	·
CCN(CC)C(=O)c1sc2nc(-c3cccs3)cc(-c3cccs3)c2c1N	-5	5	1	3	34	2	·	·
N#Cc1ccc(OCC(O)CN2CCN(c3ncc(C(F)(F)F)cc3Cl)CC2)cc1 (stereo not drawn)	2	5	8	5	2	-8	·	·

Assay outcomes as filed in PubChem.
